# Screening data from PubChem.
# DRD3 agonist: activates the human D3 dopamine receptor. P35462. D3R DiscoveRx beta-arrestin cells, luminescence, 90 min. max activation, %. 410,000 tested, 0.58% active. AID 652048; in the data active means max activation above about 30%; further: 0% is about no effect
#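 Cells at 1500/well, incubated overnight, then treated with pinned compounds (dopamine as control) for 90 min at 37 degrees C. DiscoveRx reagent added for 30 - 60 minutes at room temperature; luminescence read.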
# IL-1B inflam inh: inflammasome signaling inhibition, IL-1 beta readout | 360,000 tested, 4.7% active | activity change, % at 57.5 µM | AID 743279 | THP-1 LPS/ATP IL-1B secretion, AlphaLISA, 16 h; stronger effect = lower value; in the data active means activity change below about -50%; inconclusive means mostly about -30% to -49%; further: on the % scale 0 is the no-effect control and ±100 the full control effect
#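 Secreted IL-1B measured by AlphaLISA bead assay after 16 h compound exposure of THP-1 cells; compounds (final up to 57.5 uM) added 1 h before LPS (250 ng/mL) and ATP (1.25 mM) stimulation; lower signal means less secretion.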
# TDP1 cell CPT: growth inhibition of DT40 Tdp1-/-;hTDP1 cells with camptothecin (screen for TDP1 inhibitors). chicken DT40 Tdp1-/-;hTDP1 cells + 20 nM CPT, ATP luminescence, 48 h. Potency, µM (top dose mostly 46.2 µM), for the others: top-dose activity change, negative = growth inhibition, usual class: inhibitors. 420,000 tested, 12% active. AID 686979; further: potency means the concentration at half of the fitted maximal effect; on the % scale 0 is the no-effect control and ±100 the full control effect; nearly all actives have a fitted effect of over 55% in size
#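 Chicken DT40 Tdp1-/- cells complemented with human TDP1, 400 cells/well, exposed to compounds plus 20 nM camptothecin for at least 48 h at 37 C; viability read as ATP content by CellTiter-Glo luminescence.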
# TDP1 cell noCPT: qHTS for Inhibitors of human tyrosyl-DNA phosphodiesterase 1 (TDP1): qHTS in cells in absence of CPT; DT40 Tdp1-/- hTDP1 cells, no CPT, ATP luminescence, 48 h; AID 686978, 2013; Potency, µM (top dose mostly 46.2 µM), without a hit: top-dose activity change, negative = growth inhibition, actives largely listed as inhibitors; 420,000 tested, 15% active; further: potency means the concentration at half of the fitted maximal effect; on the % scale 0 is the no-effect control and ±100 the full control effect; nearly all actives have a fitted effect of over 55% in size
#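 Seeded 400 DT40-hTDP1 cells/well (vehicle DMSO, no 20 nM CPT); pinned compounds; ≥48 hr at 37 °C; CellTiter-Glo luminescence as viability measure.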
# DRD3 antagonist: antagonists of human D3 dopamine receptor | P35462 | 360,000 tested, 2.5% active | AID 652054 | max response, negative = inhibition, % | D3R cells, DiscoveRx beta-arrestin luminescence, antagonist mode; stronger effect = lower value; in the data active means max response below about -50%; inconclusive means no clear call, values can overlap the other calls; further: on the % scale 0 is the no-effect control and ±100 the full control effect
#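 Cells plated overnight at 1500 cells/well, then exposed to library compounds with dopamine controls for 90 minutes at 37 degrees C. DiscoveRx reagent added for 30–60 minutes at room temperature; luminescence read, quantitative HTS format.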
# ClpP mod: qHTS Assay for Activators of ClpP; purified B. subtilis ClpP, FRET peptide cleavage, 20 min; Potency, µM (doses to about 57.5 µM), for inactives: at the top dose activity change, negative = active; AID 651965, 2013; 340,000 tested, 1.9% active; ATP-dependent Clp protease proteolytic subunit (Bacillus subtilis (strain 168)), P80244; active means well fitted falling curve with a large enough effect; inconclusive means small, poorly fitted or top-dose-only effect; inactive means no such curve, though single readings can be large or run the other way; further: potency means the concentration at half of the fitted maximal effect; the source files actives as falling curves though it sought activators and does not explain the sign; nearly all actives have a fitted effect of over 65% in size
#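 Buffer: 100 mM Tris/HCl pH8, 100 mM KCl, 0.05% low protease BSA, 2.5% glycerol, 0.01% Tween-20. ClpP 10 microg/mL final; 20 min RT; delta FRET normalized to ADEP and DMSO controls.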
# Active calls of the source: *; i = inactive; ? = inconclusive; . = no result given; [ ] = another dose, or the depositor's remark. An excerpt weighted towards active compounds, which were near 21% of everything screened. Unless noted, the call rests on the fitted dose curve; in most records, active means well fitted inhibition curve with a large enough effect; inconclusive means small, poorly fitted or top-dose-only effect; inactive means flat fitted curve, though single readings scatter.
SMILES,DRD3 agonist,IL-1B inflam inh,TDP1 cell CPT,TDP1 cell noCPT,DRD3 antagonist,ClpP mod
Nc1nonc1-c1nc2ccccc2n1CC(=O)Nc1cccc(C(F)(F)F)c1,6.6,.,?,13µM*,.,-9.8%
CCCCNC(=O)c1nn(-c2ccc(C)cc2)c(=O)n(C)c1=O,-6.4,.,-13.1%,-18.9%,.,1.0%
O=[N+]([O-])c1cccc(/C=N/n2c(-c3cccnc3)n[nH]c2=S)c1,-5.6,23.5,?,-26.3%,-29.1,1.0%
O=C(Nc1cccc(F)c1)N1CC2(CCN(C(=O)c3cccc(F)c3)CC2)C1,.,.,-5.3%,-23.9%,.,.
CCC1CCCCN1CCCNC(=O)Cn1ncc2c(C)n(Cc3ccccc3Cl)c(C)c2c1=O (centres undefined),-9.9,-10.8,18.4µM*,18.4µM*,-29.0,-11.0%
CCN(CC)C(=O)C1CCN(S(=O)(=O)c2c(C)noc2/C=C/c2cccc(OC)c2)CC1,4.4,.,?,?,.,?
CC(=O)Nc1cc(C)nn1-c1nc(C)cc(C)n1,1.9,2.1,-6.3%,-3.9%,4.3,0.1%
CCOCCn1ccc2c(OCC(=O)NCCc3ccc(OC)c(OC)c3)cccc2c1=O,5.7,17.9,-4.0%,-3.8%,2.6,-16.3%
Cc1ccc(N2C(=O)C3C4C=CC(CNC(=S)Nc5ccc(F)cc5)(O4)C3C2=O)cc1 (centres undefined),0.3,6.1,?,18.4µM*,-3.6,-1.3%
CCOC(=O)C1=C(C)N(C)C(=S)NC1c1c(OCC)ccc2ccccc12 (centres undefined),1.5,24.1,?,-93.6%,1.0,1.0%
Cc1cccc(-n2nc(C(=O)Nc3ccccc3)n3c(=O)cc(-c4ccccc4)nc23)c1,5.1,-9.4,?,16.4µM*,18.6,-2.6%
O=C1c2ccccc2NC(c2ccncc2)N1c1ccccn1 (centres undefined),5.0,9.9,12.5%,-5.1%,20.4,28.2µM*
C#CCN(Cc1ccc(OC)cc1)S(=O)(=O)C=C,.,.,?,?,.,-0.2%
COc1ccc(OCCOC(=O)c2cc(S(=O)(=O)N3CCOCC3)c(Cl)cc2Cl)cc1,3.7,-93.7*,?,?,0.0,-7.6%
Cc1ccc(OCCCCN(C)Cc2ccccc2)c(Br)c1,-15.8,-97.6*,23.1µM*,18.4µM*,-54.6*,-3.3%
O=C(/C=C/c1ccccc1[N+](=O)[O-])N1CCc2ccccc2C1,-10.5,-53.3*,?,16.4µM*,2.2,.
CC(C)C(NC(=O)c1ccccc1F)C(=O)NCCc1ccccn1 (centres undefined),7.8,24.0,2.0%,-2.2%,3.3,.
CN(C)CCN(C(=O)/C=C/c1cccs1)c1nc2ccc(Br)cc2s1,-10.8,23.1,?,?,0.6,7.1%
CC(C)NC(=O)N1CCC2(CC1)CCN(C(=O)c1ccco1)CC2,.,.,8.6%,1.5%,.,.
CCCn1c2ccccc2c2cnn(CC(=O)N(CCCOC(C)C)Cc3ccco3)c(=O)c21,1.9,.,16.4µM*,16.4µM*,.,5.0%
CCNC(=O)C1CCN(c2nc3ccccc3nc2C(F)(F)F)CC1,-3.7,.,?,?,.,1.3%
Cc1ccc(NC(=O)c2cccnc2)c([N+](=O)[O-])c1,10.1,?,18.4µM*,18.4µM*,10.8,-0.4%
CCOC(=O)[C@H]1[C@H]2COc3ccc(Cl)cc3[C@@H]2N2C(=O)CN(Cc3ccc(C)cc3)C(=O)[C@@]12C,-11.4,?,18.4µM*,16.4µM*,-4.2,-2.9%
Cc1cc(/C=C(\C#N)C(=O)NCCc2c[nH]c3ccccc23)c(C)n1C,4.8,?,?,?,-14.3,-3.7%
CCC(OC(=O)C1=Cc2ccccc2OC1)C(=O)NCc1ccco1 (centres undefined),0.0,2.3,-28.1%,25.9µM*,-4.0,-19.5%
SMILES,DRD3 agonist,IL-1B inflam inh,TDP1 cell CPT,TDP1 cell noCPT,DRD3 antagonist,ClpP mod
N/C(=N\OC(=O)c1ccc(Cl)c([N+](=O)[O-])c1)c1ccccn1,0.5,-107.5*,-4.9%,-20.0%,?,.
Cc1cc(C)c(/C=C/c2onc(C)c2S(=O)(=O)N2CCC(C(=O)Nc3cccc(C)c3C)CC2)c(C)c1,7.1,.,5.17µM*,6.51µM*,.,-2.3%
Cc1nnc(SCCCn2c(N3CCN(c4ccccc4)CC3)nc3c2c(=O)[nH]c(=O)n3C)s1,4.3,-28.9,?,?,7.7,-2.0%
CCN(Cc1ccccc1)S(=O)(=O)c1ccc(C(=O)Nc2nnc(C3CC3)o2)cc1,2.5,36.2,?,16.4µM*,2.2,-3.0%
O=C(O)[C@H]1CCCNC1,.,.,5.7%,-1.3%,.,.
CC(CC(=O)N1CCN(S(=O)(=O)c2ccc(Cl)cc2)CC1)n1cncn1 (centres undefined),4.0,0.8,1.5%,3.8%,4.8,.
CCCC(=O)Nc1ccc(C(N)=O)cc1,5.7,9.8,27.5%,-13.9%,7.0,.
CC(Sc1ccccn1)C(=O)Nc1ccc2c(c1)OCCO2 (centres undefined),-6.0,-8.0,1.0%,-5.6%,-3.8,-0.7%
COc1ccc(C2Oc3ccccc3N2C(C)=O)cc1 (centres undefined),0.5,-16.9,-5.2%,1.3%,-19.5,1.0%
Cc1ccc(CNC(=O)c2c(-c3cccc(Br)c3)noc2C)o1,-8.3,.,?,-13.4%,.,-0.1%
COc1ccc(-c2c(C#N)c(N)nc3c2CCCCCC3)cc1OC,10.9,2.5,-11.8%,-18.2%,8.3,?
CC(=O)Oc1ccc(C(=O)Nc2cccnc2)cc1,-8.4,5.5,?,?,-18.5,1.2%
COc1ccc(CNc2ncnc3onc(-c4ccc(F)cc4)c23)cc1,-8.7,.,20.6µM*,29.1µM*,.,-2.4%
COc1ccc(-c2nn(-c3ccccc3)cc2/C=N/O)cc1OC,0.4,-10.8,?,25.9µM*,1.2,-4.6%
